Among the data in article PMC7862700, “An all-to-all approach to the identification of sequence-specific readers for epigenetic DNA modifications on cytosine” are binding signal values, retold here.

Experiment in all cases: DAPPL (digital affinity profiling via proximity ligation, sequencing); 10 mM Tris-HCl pH 7.5, 50 mM NaCl, 1 mM DTT, 4% glycerol, room temperature, 30 min; GST-TFs on glutathione beads, 16-mer random dsDNA library, 0.1% formaldehyde crosslink after washing; high values mean tight binding
Holding throughout (settings): protein: recombinant; tags: N-terminal GST; dsDNA, one strand shown

One test deals with T1, FLI1 (Homo sapiens, UniProt Q01543 1-452).
T1 sequence: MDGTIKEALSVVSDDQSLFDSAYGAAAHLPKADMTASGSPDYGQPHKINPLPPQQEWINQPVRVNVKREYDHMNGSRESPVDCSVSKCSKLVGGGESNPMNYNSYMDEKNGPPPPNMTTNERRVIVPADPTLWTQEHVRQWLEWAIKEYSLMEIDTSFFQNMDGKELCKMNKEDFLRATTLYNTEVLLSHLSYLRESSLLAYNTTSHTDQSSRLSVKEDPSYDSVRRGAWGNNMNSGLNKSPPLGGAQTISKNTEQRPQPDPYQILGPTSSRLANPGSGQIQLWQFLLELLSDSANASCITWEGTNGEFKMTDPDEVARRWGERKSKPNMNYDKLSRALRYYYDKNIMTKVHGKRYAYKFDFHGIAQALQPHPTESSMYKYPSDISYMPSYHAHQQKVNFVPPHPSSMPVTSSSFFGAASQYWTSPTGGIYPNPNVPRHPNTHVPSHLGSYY
The method in brief:
(§1)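 After expression in yeast as GST fusions, human transcription factors were bound to glutathione beads, DNA-barcoded and mixed with a tag-only sample. The pools were incubated with 200 nmole of a 16-mer random double-stranded DNA library in Tris/NaCl/DTT/glycerol buffer (30 min, room temperature), washed and crosslinked with 0.1% formaldehyde. Proximity ligation with BsaI/T4 ligase ran for 1 h at 37 °C, before PCR amplification and sequencing on an Illumina NextSeq500. Binding signal is a hexamer's read frequency for a factor divided by its frequency for the tag-only sample.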

The next test concerns the target T2, ELK1 (Homo sapiens, UniProt P19419 1-428).
T2 sequence: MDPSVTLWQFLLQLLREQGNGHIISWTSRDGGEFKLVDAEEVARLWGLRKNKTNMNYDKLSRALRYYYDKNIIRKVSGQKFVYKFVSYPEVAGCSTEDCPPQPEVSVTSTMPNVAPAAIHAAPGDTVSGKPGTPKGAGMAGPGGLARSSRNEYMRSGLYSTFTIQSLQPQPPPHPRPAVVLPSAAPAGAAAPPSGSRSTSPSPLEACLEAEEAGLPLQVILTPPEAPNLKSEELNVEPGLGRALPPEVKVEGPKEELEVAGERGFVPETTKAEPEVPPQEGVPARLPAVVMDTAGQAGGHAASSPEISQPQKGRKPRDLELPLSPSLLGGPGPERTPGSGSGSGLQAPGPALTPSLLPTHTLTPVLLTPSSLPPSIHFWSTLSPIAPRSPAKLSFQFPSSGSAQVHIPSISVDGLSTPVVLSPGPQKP
The method in brief:
as §1

The target of another test is T3, GABPA (Homo sapiens, UniProt Q06546 1-454).
T3 sequence: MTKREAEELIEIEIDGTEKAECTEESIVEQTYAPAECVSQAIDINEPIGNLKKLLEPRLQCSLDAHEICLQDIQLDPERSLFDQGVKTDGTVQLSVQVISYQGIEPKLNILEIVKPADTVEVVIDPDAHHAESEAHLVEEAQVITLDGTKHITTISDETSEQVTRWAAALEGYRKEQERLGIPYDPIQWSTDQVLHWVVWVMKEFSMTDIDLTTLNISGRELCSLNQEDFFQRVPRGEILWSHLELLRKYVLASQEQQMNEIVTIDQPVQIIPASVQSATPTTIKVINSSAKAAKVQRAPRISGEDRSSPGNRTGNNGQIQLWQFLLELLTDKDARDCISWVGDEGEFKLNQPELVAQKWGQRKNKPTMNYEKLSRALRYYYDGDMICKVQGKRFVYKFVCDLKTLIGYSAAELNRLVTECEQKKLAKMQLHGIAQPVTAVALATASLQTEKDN
The method in brief:
as §1

The next test addresses T4, ERG (Homo sapiens, UniProt P11308 1-479).
T4 sequence: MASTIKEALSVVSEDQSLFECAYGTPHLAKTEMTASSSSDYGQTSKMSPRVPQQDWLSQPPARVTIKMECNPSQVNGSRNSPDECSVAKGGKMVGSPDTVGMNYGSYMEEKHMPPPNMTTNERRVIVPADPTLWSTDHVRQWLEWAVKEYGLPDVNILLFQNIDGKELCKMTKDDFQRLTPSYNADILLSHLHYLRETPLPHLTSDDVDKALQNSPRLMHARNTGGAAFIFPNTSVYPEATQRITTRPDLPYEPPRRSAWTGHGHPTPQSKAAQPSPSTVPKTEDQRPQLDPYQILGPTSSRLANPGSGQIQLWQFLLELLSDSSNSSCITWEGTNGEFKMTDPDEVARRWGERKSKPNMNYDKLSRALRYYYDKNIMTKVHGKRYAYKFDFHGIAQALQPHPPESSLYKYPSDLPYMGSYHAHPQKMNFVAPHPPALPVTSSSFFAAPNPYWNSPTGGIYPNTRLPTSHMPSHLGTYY
Put shortly: as §1

The next test has as its target ELF1 (Homo sapiens, UniProt P32519 1-619). Put shortly: as §1
The next test deals with T5, EHF (Homo sapiens, UniProt Q9NZC4 1-300).
T5 sequence: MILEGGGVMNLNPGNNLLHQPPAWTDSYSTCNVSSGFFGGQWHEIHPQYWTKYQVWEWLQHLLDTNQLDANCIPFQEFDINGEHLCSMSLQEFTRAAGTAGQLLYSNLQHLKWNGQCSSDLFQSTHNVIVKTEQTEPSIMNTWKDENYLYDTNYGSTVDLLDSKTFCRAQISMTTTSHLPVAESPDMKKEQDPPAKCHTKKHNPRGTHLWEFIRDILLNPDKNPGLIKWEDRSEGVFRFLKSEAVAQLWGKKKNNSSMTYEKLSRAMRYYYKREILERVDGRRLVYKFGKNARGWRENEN
Put shortly:
as §1

The target in the next test is SPI1 (Homo sapiens, UniProt P17947 1-270). The method in brief:
as §1

The target in another test is SPIB (Homo sapiens, UniProt Q01892 1-262). Put shortly: as §1
For another test, the target named is T6, ELK3 (Homo sapiens, UniProt P41970 1-407).
T6 sequence: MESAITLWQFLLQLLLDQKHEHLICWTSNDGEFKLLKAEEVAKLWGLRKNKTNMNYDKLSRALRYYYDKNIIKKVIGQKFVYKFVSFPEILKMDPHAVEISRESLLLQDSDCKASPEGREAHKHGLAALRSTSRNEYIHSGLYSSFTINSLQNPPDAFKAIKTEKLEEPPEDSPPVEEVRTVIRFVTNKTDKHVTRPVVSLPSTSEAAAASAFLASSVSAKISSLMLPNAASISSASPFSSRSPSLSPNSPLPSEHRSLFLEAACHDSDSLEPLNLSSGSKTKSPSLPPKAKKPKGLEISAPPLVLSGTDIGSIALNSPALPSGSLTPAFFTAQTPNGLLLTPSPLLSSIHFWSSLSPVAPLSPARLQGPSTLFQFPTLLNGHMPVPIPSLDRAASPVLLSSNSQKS
Put shortly:
as §1

Another test deals with T7, FEV (Homo sapiens, UniProt Q99581 1-238).
T7 sequence: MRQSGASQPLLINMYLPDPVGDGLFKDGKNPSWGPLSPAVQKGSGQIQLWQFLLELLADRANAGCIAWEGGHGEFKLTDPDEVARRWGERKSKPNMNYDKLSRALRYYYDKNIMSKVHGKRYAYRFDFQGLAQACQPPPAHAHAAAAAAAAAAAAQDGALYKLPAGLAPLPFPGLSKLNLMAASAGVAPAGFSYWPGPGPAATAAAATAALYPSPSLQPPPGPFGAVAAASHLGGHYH
Put shortly: as §1

The target in a further test is ETV5 (Homo sapiens, UniProt P41161 1-510). Put shortly:
as §1

The target in another test is T8, SPIC (Homo sapiens, UniProt Q8N5J4 1-248).
T8 sequence: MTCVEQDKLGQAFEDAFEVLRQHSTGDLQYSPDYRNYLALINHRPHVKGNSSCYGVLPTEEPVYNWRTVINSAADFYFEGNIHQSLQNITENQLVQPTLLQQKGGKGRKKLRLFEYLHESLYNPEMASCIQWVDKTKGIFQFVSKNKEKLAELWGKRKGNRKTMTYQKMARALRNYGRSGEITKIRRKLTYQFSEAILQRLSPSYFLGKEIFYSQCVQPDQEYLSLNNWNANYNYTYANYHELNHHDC
Put shortly: as §1

Another test concerns the target ELF4 (Homo sapiens, UniProt Q99607 1-663). Put shortly: as §1
Another test concerns the target ETV1 (Homo sapiens, UniProt P50549 1-477). The method in brief: as §1
The target in a further test is T9, ERF (Homo sapiens, UniProt P50548 1-548).
T9 sequence: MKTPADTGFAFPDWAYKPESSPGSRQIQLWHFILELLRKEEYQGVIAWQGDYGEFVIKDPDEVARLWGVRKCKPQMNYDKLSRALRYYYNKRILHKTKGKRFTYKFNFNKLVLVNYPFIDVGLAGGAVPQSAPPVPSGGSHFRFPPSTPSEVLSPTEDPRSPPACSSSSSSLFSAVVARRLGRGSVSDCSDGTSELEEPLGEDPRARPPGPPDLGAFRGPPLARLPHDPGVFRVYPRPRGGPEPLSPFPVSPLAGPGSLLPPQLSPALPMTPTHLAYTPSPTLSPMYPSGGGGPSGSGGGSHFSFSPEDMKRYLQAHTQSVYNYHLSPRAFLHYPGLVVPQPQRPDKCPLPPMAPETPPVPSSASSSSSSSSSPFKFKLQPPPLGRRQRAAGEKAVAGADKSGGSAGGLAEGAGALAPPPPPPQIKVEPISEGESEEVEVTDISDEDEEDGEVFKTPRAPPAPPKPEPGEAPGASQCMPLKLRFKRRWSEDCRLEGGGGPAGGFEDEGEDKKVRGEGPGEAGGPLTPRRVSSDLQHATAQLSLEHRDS
Put shortly: as §1

In another test the target is T10, ETV3L (Homo sapiens, UniProt Q6ZN32 1-361).
T10 sequence: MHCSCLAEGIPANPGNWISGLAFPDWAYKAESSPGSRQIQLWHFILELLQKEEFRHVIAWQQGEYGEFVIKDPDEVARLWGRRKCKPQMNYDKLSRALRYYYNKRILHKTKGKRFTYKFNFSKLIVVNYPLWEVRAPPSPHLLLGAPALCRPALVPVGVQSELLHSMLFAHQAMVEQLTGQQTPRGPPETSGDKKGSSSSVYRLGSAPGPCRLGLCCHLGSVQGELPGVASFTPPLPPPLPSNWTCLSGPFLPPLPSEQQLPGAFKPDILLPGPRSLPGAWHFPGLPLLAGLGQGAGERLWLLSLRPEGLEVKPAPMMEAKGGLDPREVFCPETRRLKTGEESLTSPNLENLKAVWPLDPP
Put shortly:
as §1

In a further test the target is T11, ETS2 (Homo sapiens, UniProt P15036 1-469).
T11 sequence: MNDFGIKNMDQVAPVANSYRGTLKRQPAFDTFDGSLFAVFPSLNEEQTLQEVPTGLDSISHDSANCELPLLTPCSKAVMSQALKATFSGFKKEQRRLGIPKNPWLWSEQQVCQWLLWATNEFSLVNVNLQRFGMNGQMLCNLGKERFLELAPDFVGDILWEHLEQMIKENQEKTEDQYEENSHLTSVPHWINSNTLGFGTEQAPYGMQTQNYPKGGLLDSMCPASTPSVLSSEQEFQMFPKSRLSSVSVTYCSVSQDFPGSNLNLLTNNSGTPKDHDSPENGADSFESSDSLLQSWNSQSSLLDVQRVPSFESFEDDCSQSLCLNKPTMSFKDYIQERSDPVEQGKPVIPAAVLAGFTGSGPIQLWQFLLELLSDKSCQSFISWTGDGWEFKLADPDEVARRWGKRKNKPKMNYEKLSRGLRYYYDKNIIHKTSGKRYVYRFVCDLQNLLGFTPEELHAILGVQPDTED
Put shortly: as §1

The next test deals with T12, ELF5 (Homo sapiens, UniProt Q9UKW6-2 1-255).
T12 sequence: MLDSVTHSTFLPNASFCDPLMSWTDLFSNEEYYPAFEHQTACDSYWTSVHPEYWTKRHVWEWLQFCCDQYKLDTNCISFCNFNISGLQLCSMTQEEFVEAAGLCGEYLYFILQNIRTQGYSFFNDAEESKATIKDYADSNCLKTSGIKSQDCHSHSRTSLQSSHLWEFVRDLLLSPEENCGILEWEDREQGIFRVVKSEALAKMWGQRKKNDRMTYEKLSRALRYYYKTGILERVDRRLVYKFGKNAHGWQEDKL
Put shortly: as §1

The next test has as its target T13, ETV3 (Homo sapiens, UniProt P41162-2 1-143).
T13 sequence: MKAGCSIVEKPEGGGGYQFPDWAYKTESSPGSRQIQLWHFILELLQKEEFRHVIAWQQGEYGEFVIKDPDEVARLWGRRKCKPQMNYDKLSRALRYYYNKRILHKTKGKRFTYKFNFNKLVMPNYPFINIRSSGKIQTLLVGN
The method in brief:
as §1

The next test has as its target ETV6 (Homo sapiens, UniProt P41212 1-452). Put shortly:
as §1

Chain of ETV5 (P41161 whole entry): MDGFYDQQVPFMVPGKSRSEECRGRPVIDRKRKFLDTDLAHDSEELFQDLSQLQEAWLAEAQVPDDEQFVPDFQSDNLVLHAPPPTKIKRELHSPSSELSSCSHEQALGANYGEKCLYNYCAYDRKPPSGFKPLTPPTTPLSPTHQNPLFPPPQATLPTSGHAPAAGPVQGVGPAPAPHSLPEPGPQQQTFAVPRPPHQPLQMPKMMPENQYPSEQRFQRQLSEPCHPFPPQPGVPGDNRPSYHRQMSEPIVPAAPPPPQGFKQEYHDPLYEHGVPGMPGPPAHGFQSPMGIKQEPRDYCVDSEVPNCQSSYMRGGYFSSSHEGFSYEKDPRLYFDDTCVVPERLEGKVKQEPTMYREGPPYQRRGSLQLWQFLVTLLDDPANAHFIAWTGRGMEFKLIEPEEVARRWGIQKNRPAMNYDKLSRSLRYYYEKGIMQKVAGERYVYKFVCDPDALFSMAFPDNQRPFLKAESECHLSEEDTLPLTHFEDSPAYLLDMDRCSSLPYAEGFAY
Chain of ELF1 (P32519 whole entry): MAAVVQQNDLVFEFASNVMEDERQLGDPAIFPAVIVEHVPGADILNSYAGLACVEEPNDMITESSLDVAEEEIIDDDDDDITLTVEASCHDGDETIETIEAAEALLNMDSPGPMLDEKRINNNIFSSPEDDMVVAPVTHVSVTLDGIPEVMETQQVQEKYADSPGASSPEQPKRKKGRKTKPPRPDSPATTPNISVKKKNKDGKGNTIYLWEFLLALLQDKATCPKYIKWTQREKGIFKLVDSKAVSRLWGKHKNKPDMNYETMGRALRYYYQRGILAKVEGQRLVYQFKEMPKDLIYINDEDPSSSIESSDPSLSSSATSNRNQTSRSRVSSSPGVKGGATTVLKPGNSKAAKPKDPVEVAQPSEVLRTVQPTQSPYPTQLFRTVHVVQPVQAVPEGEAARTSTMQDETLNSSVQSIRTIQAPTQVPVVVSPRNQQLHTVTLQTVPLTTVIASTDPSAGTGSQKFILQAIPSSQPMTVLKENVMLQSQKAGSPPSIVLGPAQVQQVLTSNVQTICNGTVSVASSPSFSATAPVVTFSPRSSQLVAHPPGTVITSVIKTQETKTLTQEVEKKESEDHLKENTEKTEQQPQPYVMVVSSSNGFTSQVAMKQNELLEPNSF
Chain of ELF4 (Q99607 whole entry): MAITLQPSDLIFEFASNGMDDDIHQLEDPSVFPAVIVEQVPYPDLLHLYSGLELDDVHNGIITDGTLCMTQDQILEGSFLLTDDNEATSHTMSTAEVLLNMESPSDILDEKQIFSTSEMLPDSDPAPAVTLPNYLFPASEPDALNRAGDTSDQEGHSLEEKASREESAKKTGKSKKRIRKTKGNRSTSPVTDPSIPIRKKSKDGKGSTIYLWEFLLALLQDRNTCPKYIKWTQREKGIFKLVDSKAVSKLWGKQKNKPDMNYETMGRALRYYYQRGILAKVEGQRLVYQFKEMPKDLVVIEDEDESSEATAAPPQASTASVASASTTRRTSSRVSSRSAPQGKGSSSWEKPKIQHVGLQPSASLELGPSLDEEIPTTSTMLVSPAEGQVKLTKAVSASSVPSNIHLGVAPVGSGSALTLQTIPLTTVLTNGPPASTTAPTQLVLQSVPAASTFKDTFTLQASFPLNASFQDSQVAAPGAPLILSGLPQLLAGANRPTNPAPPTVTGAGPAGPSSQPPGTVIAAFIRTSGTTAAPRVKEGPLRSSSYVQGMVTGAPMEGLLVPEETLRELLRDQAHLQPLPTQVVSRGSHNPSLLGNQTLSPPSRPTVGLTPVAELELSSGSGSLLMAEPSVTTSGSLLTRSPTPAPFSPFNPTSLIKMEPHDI
Chain of ETV6 (P41212 whole entry): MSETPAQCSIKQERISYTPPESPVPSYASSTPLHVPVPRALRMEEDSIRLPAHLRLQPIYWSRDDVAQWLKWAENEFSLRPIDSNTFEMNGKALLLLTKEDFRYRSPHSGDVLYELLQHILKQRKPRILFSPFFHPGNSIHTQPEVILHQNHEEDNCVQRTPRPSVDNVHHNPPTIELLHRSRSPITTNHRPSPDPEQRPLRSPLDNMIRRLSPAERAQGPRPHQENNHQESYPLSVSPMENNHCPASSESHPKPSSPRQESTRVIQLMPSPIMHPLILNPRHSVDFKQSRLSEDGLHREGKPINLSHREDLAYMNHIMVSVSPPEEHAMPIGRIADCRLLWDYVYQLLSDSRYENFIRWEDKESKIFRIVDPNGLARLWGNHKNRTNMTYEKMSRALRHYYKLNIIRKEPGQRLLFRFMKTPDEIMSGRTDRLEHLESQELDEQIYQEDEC
Chain of ETV1 (P50549 whole entry): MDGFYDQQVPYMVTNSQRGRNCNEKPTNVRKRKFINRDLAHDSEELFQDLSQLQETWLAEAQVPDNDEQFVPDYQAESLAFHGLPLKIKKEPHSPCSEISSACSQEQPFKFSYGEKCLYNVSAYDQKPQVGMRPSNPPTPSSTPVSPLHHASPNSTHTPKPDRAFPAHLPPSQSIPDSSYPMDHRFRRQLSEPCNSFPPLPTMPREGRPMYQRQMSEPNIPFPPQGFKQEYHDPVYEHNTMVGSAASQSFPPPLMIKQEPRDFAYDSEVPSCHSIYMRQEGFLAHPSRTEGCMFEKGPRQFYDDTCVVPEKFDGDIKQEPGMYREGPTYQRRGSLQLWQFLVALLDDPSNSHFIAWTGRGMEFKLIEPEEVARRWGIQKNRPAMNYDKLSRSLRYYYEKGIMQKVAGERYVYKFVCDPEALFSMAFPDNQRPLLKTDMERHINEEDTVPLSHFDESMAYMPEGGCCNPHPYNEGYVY
Chain of SPIB (Q01892 whole entry): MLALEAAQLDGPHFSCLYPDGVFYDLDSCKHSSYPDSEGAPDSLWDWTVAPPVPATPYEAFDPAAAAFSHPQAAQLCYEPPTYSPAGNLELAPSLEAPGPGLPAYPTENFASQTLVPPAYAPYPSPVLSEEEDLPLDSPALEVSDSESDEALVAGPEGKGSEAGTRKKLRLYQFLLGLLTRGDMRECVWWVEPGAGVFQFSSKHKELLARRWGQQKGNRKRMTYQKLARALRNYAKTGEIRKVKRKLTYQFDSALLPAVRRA

In the case of CTGCGG, the binding signal is 1.23 fold enrichment (6-mer frequency, TF over GST control) with FLI1; 1.26 fold enrichment (6-mer frequency, TF over GST control) with ELK1; 1.05 fold enrichment (6-mer frequency, TF over GST control) with GABPA; 1.1 fold enrichment (6-mer frequency, TF over GST control) with ERG; 1.18 fold enrichment (6-mer frequency, TF over GST control) with ELF1; 1.3 fold enrichment (6-mer frequency, TF over GST control) in the test with EHF. For the same sequence, the binding signal in the test with SPI1 is 1.03 fold enrichment (6-mer frequency, TF over GST control); with SPIB, 1.09 fold enrichment (6-mer frequency, TF over GST control); with ELK3, 1.05 fold enrichment (6-mer frequency, TF over GST control); with FEV, 1.07 fold enrichment (6-mer frequency, TF over GST control); with ETV5, 1.16 fold enrichment (6-mer frequency, TF over GST control); with SPIC, 1.06 fold enrichment (6-mer frequency, TF over GST control). The binding signal in the test with ELF4 was 1.14 fold enrichment (6-mer frequency, TF over GST control); in the test with ETV1 it was 1.15 fold enrichment (6-mer frequency, TF over GST control); in the test with ERF it was 1.04 fold enrichment (6-mer frequency, TF over GST control); with ETV3L, 1.17 fold enrichment (6-mer frequency, TF over GST control); in the test with ETS2, 1.12 fold enrichment (6-mer frequency, TF over GST control); in the test with ELF5, 1.06 fold enrichment (6-mer frequency, TF over GST control). For the same sequence, the binding signal with ETV3 was 1.14 fold enrichment (6-mer frequency, TF over GST control); with ETV6, 1.09 fold enrichment (6-mer frequency, TF over GST control).
